Test results from ChEMBL document CHEMBL1961873, “Compounds: GSK PKIS; Assays: Nanosyn kinase panel” (2012).

How the values were obtained:
[1] = target: T1, Aurora kinase A (Homo sapiens) (UniProt O14965); conditions: at 1 µM;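 further: values are mean percent inhibition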
T1 sequence (whole entry): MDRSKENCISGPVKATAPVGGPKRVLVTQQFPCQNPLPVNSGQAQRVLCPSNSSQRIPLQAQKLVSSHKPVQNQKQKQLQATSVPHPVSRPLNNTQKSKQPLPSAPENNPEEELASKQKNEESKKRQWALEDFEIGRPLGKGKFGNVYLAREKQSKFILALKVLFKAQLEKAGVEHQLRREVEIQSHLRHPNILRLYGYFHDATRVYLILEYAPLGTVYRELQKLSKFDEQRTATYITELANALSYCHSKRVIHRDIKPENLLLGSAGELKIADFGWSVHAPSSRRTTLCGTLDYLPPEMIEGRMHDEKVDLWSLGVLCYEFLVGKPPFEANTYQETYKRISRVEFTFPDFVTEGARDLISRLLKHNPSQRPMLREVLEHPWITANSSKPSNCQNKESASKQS

[2] = target: Aurora kinase B (Homo sapiens) (UniProt Q96GD4); conditions: at 0.1 µM
[3] = target: Aurora kinase B (Homo sapiens) (UniProt Q96GD4); conditions: at 1 µM
[4] = target: T2, Aurora kinase C (Homo sapiens) (UniProt Q9UQB9); conditions: at 0.1 µM
T2 sequence (whole entry): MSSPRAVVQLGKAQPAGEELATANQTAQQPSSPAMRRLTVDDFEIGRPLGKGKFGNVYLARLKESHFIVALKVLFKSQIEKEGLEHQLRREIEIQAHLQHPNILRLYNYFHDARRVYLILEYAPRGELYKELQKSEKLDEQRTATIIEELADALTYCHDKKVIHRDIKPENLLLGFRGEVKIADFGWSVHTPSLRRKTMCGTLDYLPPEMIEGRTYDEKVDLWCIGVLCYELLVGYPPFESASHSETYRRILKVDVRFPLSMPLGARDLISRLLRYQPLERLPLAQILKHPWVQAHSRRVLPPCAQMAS

[5] = target: T2, Aurora kinase C (Homo sapiens); conditions: at 1 µM
[6] = target: Serine/threonine-protein kinase 10 (Homo sapiens) (UniProt O94804); conditions: at 0.1 µM
[7] = target: Serine/threonine-protein kinase 10 (Homo sapiens) (UniProt O94804); conditions: at 1 µM
[8] = target: T3, Mitogen-activated protein kinase kinase kinase kinase 2 (Homo sapiens) (UniProt Q12851); conditions: at 0.1 µM
T3 sequence (whole entry): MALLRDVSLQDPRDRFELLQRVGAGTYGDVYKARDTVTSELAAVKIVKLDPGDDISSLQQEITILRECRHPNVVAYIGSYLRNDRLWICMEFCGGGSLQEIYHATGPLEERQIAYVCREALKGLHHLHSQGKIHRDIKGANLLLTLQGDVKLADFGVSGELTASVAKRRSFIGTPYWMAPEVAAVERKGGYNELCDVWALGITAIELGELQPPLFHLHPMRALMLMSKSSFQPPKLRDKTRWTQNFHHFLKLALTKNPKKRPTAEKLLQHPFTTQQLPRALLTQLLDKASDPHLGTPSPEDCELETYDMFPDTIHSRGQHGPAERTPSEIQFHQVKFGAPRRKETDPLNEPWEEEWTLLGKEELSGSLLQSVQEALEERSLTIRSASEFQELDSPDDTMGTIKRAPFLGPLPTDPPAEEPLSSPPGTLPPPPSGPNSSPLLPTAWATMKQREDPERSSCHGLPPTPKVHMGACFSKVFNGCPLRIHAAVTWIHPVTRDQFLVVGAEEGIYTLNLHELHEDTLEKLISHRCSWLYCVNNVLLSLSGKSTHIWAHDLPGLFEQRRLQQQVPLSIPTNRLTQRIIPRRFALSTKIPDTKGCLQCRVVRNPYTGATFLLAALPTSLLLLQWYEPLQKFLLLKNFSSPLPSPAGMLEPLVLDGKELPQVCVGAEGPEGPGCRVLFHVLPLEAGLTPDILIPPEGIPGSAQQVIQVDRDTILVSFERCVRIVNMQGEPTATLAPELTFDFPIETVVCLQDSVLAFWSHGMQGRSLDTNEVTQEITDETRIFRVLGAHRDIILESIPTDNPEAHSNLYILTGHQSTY

[9] = target: T3, Mitogen-activated protein kinase kinase kinase kinase 2 (Homo sapiens); conditions: at 1 µM
[10] = target: Mitogen-activated protein kinase kinase kinase kinase 4 (Homo sapiens) (UniProt O95819); conditions: at 0.1 µM
[11] = target: Mitogen-activated protein kinase kinase kinase kinase 4 (Homo sapiens) (UniProt O95819); conditions: at 1 µM
[12] = target: Dual specificity mitogen-activated protein kinase kinase 1 (Homo sapiens) (UniProt Q02750); conditions: at 0.1 µM
[13] = target: Dual specificity mitogen-activated protein kinase kinase 1 (Homo sapiens) (UniProt Q02750); conditions: at 1 µM
[14] = target: Misshapen-like kinase 1 (Homo sapiens) (UniProt Q8N4C8); conditions: at 0.1 µM
[15] = target: Misshapen-like kinase 1 (Homo sapiens) (UniProt Q8N4C8); conditions: at 1 µM
[16] = target: T4, Serine/threonine-protein kinase 4 (Homo sapiens) (UniProt Q13043); conditions: at 0.1 µM
T4 sequence (whole entry): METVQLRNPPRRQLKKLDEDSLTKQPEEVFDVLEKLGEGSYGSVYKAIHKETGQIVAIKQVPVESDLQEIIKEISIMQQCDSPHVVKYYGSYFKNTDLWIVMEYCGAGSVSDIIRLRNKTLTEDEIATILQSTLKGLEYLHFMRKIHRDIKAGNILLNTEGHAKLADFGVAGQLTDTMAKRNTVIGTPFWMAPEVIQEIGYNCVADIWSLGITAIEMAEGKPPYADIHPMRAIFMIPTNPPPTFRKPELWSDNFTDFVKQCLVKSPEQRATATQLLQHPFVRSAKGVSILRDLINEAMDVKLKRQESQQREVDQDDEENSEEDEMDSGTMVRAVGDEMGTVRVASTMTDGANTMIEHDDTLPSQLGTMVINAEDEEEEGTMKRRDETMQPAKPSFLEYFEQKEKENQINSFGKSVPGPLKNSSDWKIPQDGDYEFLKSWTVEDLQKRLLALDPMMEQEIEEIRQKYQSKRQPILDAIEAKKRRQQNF

[17] = target: T4, Serine/threonine-protein kinase 4 (Homo sapiens); conditions: at 1 µM
[18] = target: T5, Serine/threonine-protein kinase 3 (Homo sapiens) (UniProt Q13188); conditions: at 0.1 µM
T5 sequence (whole entry): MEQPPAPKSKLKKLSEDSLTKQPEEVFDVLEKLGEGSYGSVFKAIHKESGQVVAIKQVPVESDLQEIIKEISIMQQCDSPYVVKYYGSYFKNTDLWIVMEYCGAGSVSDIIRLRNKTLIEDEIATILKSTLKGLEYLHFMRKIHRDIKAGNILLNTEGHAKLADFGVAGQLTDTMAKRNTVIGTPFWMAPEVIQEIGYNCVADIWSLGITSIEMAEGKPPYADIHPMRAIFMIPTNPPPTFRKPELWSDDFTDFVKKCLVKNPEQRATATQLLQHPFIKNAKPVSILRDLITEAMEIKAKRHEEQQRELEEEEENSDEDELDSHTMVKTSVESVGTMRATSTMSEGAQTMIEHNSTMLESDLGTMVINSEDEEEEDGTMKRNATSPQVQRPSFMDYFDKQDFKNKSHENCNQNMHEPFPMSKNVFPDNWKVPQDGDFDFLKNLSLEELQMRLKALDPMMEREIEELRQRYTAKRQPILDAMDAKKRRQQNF

[19] = target: T5, Serine/threonine-protein kinase 3 (Homo sapiens); conditions: at 1 µM
[20] = target: Serine/threonine-protein kinase 26 (Homo sapiens) (UniProt Q9P289); conditions: at 0.1 µM
Sequence of Serine/threonine-protein kinase 26 (Homo sapiens) (Q9P289 2-416 limits assumed): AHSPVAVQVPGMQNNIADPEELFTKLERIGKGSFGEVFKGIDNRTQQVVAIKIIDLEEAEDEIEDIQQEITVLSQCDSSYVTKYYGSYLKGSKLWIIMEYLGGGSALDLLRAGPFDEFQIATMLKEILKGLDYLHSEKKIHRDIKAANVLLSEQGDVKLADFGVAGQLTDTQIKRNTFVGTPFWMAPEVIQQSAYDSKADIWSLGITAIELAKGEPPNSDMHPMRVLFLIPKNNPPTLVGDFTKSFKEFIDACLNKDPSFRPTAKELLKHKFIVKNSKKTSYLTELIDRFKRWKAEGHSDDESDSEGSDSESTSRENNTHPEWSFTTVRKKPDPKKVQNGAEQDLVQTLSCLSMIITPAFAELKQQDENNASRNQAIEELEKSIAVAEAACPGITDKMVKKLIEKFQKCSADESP

Sequence of Dual specificity mitogen-activated protein kinase kinase 1 (Homo sapiens) (Q02750 whole entry): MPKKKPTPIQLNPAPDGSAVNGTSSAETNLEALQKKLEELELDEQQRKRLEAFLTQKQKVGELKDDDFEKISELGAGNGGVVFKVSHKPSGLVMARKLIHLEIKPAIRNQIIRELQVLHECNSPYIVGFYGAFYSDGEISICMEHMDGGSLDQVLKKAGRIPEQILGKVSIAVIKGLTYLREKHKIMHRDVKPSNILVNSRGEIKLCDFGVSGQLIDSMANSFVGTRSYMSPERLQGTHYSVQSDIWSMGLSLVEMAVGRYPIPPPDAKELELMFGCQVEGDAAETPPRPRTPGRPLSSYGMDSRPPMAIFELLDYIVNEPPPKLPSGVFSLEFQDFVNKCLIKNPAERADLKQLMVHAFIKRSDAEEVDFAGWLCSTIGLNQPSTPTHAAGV
Sequence of Aurora kinase B (Homo sapiens) (Q96GD4 whole entry): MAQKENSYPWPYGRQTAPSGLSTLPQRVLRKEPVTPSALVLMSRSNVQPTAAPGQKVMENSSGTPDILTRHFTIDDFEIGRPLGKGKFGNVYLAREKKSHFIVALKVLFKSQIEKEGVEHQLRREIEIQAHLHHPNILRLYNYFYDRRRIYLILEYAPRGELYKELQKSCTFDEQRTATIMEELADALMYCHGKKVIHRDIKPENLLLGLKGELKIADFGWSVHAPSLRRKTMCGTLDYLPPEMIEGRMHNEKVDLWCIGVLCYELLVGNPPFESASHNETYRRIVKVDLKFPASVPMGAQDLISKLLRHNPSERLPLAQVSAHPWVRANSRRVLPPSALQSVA
Sequence of Serine/threonine-protein kinase 10 (Homo sapiens) (O94804 whole entry, looked up): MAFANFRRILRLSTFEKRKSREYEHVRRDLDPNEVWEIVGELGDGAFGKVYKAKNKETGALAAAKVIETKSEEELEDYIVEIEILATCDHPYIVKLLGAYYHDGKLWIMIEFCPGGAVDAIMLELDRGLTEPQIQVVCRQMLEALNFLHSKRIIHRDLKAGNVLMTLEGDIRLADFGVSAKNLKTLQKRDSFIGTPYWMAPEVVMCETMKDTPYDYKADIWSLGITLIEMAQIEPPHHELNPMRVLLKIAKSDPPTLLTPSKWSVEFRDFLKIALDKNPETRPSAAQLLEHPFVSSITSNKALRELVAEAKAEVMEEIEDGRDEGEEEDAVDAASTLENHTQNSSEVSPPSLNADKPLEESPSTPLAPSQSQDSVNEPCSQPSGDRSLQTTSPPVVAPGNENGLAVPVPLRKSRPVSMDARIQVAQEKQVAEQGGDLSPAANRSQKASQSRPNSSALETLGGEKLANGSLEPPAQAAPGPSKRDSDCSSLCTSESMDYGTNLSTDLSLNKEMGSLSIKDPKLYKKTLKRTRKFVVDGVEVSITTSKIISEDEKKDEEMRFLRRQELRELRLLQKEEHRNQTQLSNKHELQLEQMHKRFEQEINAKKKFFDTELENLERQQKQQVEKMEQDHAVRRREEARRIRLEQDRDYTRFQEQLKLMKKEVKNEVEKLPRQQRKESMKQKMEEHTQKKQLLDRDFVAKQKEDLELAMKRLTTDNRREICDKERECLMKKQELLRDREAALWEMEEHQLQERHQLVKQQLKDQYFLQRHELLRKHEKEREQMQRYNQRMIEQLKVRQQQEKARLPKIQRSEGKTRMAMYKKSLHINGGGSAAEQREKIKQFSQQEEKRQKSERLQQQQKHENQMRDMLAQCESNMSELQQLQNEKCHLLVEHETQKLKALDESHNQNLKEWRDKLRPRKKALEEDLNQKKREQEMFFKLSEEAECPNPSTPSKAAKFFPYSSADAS
Sequence of Misshapen-like kinase 1 (Homo sapiens) (Q8N4C8 whole entry, looked up): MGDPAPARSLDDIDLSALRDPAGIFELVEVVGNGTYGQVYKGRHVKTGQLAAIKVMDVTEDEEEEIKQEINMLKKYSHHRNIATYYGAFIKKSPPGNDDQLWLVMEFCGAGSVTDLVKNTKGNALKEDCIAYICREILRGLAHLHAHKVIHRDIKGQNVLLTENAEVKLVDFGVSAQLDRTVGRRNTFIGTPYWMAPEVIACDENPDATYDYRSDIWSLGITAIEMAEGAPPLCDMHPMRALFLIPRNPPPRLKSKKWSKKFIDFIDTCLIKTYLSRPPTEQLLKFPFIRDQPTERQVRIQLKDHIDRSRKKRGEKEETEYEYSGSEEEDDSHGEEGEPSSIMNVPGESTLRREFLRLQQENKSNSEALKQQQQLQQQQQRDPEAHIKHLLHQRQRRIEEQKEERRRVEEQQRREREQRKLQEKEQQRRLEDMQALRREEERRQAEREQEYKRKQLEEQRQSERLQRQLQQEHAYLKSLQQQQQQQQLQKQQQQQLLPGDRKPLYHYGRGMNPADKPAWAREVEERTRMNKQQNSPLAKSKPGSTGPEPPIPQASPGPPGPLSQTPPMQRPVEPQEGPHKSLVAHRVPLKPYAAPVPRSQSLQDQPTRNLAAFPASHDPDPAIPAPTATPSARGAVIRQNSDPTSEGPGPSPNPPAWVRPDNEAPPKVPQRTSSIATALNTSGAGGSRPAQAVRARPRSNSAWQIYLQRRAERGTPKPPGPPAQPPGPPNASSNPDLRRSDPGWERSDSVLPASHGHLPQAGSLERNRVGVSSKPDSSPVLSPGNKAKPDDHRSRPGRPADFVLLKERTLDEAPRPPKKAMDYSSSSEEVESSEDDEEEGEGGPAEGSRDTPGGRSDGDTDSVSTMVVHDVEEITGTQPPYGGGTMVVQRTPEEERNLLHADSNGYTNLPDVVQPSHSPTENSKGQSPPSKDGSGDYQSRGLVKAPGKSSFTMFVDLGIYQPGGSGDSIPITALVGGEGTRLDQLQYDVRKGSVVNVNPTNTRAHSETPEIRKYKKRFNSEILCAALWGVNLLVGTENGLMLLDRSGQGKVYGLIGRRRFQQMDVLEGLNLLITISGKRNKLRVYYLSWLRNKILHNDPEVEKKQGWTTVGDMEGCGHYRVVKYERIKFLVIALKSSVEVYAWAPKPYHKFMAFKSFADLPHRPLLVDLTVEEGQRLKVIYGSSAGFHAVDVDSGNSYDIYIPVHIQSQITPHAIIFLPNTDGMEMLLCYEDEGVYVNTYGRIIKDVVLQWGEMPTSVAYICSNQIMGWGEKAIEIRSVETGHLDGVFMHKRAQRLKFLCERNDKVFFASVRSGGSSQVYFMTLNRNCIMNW
Sequence of Mitogen-activated protein kinase kinase kinase kinase 4 (Homo sapiens) (O95819 2-1239 limits assumed): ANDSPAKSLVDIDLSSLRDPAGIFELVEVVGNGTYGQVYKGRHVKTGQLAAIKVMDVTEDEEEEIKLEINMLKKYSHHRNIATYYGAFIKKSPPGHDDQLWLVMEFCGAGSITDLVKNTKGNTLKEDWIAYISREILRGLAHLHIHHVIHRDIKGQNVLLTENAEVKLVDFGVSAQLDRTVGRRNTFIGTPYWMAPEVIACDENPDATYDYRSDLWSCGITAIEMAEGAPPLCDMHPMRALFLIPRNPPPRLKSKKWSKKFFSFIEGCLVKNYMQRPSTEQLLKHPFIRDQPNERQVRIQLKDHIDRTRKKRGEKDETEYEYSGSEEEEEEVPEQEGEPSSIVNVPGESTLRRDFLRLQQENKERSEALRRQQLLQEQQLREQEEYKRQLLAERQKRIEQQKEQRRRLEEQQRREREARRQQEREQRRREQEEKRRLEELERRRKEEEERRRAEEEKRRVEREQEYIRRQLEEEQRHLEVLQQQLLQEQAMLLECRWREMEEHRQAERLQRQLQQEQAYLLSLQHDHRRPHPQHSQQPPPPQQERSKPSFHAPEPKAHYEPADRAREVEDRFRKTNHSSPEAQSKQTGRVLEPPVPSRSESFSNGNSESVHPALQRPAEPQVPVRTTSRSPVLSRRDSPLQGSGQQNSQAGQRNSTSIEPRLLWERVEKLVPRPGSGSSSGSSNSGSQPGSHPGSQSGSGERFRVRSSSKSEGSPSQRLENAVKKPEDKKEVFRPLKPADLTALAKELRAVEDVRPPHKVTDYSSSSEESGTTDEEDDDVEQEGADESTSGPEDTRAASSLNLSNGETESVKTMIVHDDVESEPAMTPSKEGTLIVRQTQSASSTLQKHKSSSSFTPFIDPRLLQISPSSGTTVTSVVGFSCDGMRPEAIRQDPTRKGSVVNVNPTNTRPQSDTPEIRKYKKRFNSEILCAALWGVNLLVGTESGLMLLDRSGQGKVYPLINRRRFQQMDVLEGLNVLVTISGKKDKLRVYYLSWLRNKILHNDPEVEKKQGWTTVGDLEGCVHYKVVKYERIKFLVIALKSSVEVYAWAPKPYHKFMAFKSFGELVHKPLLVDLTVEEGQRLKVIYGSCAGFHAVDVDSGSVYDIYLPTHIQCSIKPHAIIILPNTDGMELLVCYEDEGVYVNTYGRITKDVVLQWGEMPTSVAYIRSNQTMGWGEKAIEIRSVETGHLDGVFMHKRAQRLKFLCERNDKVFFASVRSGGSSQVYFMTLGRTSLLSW

SMILES	inhibition [1]	inhibition [2]	inhibition [3]	inhibition [4]	inhibition [5]	inhibition [6]	inhibition [7]	inhibition [8]	inhibition [9]	inhibition [10]	inhibition [11]	inhibition [12]	inhibition [13]	inhibition [14]	inhibition [15]	inhibition [16]	inhibition [17]	inhibition [18]	inhibition [19]	inhibition [20]
CS(=O)(=O)CCN(CC#N)Cc1ccc(-c2ccc3ncnc(Nc4ccc(OCc5cccc(F)c5)c(Cl)c4)c3c2)o1	-0.17%	-3.61%	0.96%	-4.78%	1.4%	3.25%	7.32%	-0.14%	-0.7%	3.8%	5%	2.47%	0.44%	3.04%	3.9%	0.41%	0.1%	0.67%	1.66%	-1.31%
CC1=C(C(=O)Nc2ccc3[nH]ncc3c2)C(c2ccc3ccccc3c2)CC(=O)N1 (stereo not given)	70.6%	4.02%	22%	3.09%	32.8%	2.65%	2.84%	1.47%	3.14%	2.51%	3.73%	8.09%	44.4%	4.56%	3.98%	3.56%	12.2%	3.29%	9.79%	-0.11%
CS(=O)(=O)CCNCc1ccc(-c2ccc3ncnc(Nc4ccc(OCc5ccccc5)c(Cl)c4)c3c2)o1	1.2%	2.22%	10.4%	1.18%	7.9%	1.97%	8.82%	3.3%	7.74%	2.21%	3.37%	1.17%	1.86%	1.93%	1.65%	0.89%	2.54%	-1.21%	0.47%	0.75%
Fc1cccc(COc2ccc(Nc3ncnc4cc(-c5ccc[nH]5)sc34)cc2Cl)c1	7.53%	0.54%	13.2%	-2.76%	-2.08%	2.11%	11.9%	0.55%	4.58%	5.64%	13.9%	3.99%	3.24%	6.08%	12.7%	0.61%	2.35%	1.18%	3.32%	-0.07%
COc1ccc(COc2ccc(Cc3cnc(N)nc3N)cc2OC)cc1	2.3%	3.53%	4.95%	2.97%	16.2%	5.28%	7.31%	3.72%	3.99%	0.34%	6.03%	1.66%	0.97%	0.71%	4.81%	4.51%	4.23%	3.88%	3.04%	3.22%
CCn1c(-c2nonc2N)nc2cncc(C(=O)N3CC[C@H](N)C3)c21	3.21%	2.84%	6.38%	1.58%	-2.29%	4.37%	12%	0.43%	2.34%	5.42%	5.7%	6.85%	6.13%	7.01%	6.82%	3.69%	4.11%	4.28%	4.87%	-0.5%
NS(=O)(=O)c1ccc(N/N=C2\C(=O)Nc3ccc(C(=O)NCCc4c[nH]cn4)cc32)cc1	41.2%	6%	26.8%	3.9%	31.5%	3.71%	8.99%	1.62%	6.59%	10.5%	40%	6.81%	16.3%	11.2%	32.6%	56.3%	86.7%	46.5%	83.5%	-0.45%
CCCN1CCC(Oc2cc(Nc3nc(Nc4cccc(F)c4C(N)=O)c4cc[nH]c4n3)c(OC)cc2Cl)CC1	5.9%	3.16%	6.47%	2.93%	-1.8%	-0.06%	7.28%	1.26%	9.17%	-0.01%	3.64%	0.84%	20.6%	1%	1.71%	-0.56%	1.54%	-0.96%	0.14%	1.68%
c1cnn2ncc(-c3ccnc(Nc4ccc5c(c4)OCCO5)n3)c2c1	85.5%	14.4%	65.2%	18.8%	96.8%	5.98%	23.8%	13.6%	56.5%	11.3%	51.5%	7.35%	27.8%	9.95%	40.4%	7.88%	19.1%	7.54%	16.1%	-1.31%
CS(=O)(=O)CCNCc1ccc(-c2ccc3ncnc(Nc4ccc(OCc5cccc(F)c5)c(C(F)(F)F)c4)c3c2)o1	2.73%	2.77%	-1.87%	0.77%	-1.89%	3.11%	7.45%	1.28%	2.47%	3.22%	8.1%	5.38%	4.64%	4.62%	7.1%	3.92%	5.23%	3.56%	4.74%	-1.09%
COc1ccc(-c2nn3ncccc3c2-c2ccnc(Nc3ccc(Cl)c(C(F)(F)F)c3)n2)cc1	6.68%	4.71%	2.65%	0.61%	-3.91%	4.44%	10.5%	0.35%	0.58%	3.81%	14.7%	2.33%	1.56%	3.94%	10.2%	1.84%	5.36%	2.73%	6.97%	0.59%
COc1cccc(-n2ncc3c(N/N=C/c4cccc(F)c4)ncnc32)c1	16.9%	-1%	7.83%	-2.12%	1.75%	3.91%	11.8%	1.55%	4.59%	7.45%	35%	3.46%	3.27%	7.28%	25.8%	3.89%	8.39%	2.89%	6.96%	-0.8%
NC(=O)c1cccc(Nc2nccc(Nc3cccc4[nH]ncc34)n2)c1	96.8%	24.5%	73.7%	39.2%	100%	-1.55%	31.9%	2.55%	24.3%	2.67%	39.2%	-4%	0.69%	0.64%	29%	-3.17%	13.3%	-4.57%	6.87%	-0.32%
